Consider ten molecules from ChEMBL document CHEMBL1157539, “Thousands of chemical starting points for antimalarial lead identification” (Nature, 2010).

Holding throughout (assay type): functional
Assay [1] has as its system Plasmodium falciparum. Nature of the assay: GSK_TCMDC: Inhibition of Plasmodium falciparum 3D7 in whole red blood cells, using parasite LDH activity as an index of growth. Test compounds present at 2uM.
Assay [2] concerns Plasmodium falciparum. Nature of the assay: GSK_TCMDC: Inhibition of Plasmodium falciparum Dd2 in whole red blood cells, using parasite LDH activity as an index of growth. Test compounds present at 2uM.
The test system of the next assay is HepG2. Nature of the assay: GSK_TCMDC: Percent inhibition of human HepG2 cell line. Test compounds present at 10uM.

`COC(=O)c1cc(C(O)CNC(C)CCc2cccc(F)c2)ccc1O.Cl` (stereo not given): the Inhibition in the assay on Plasmodium falciparum [1] is given as 94%; in the assay with Plasmodium falciparum [2] it was 77%; with HepG2, 38%.

Turning to `Cc1cc(=NN=Cc2cccc(Cl)c2)c2cc(F)ccc2[nH]1`, the Inhibition with Plasmodium falciparum [1] is on record as 100%; in the assay with Plasmodium falciparum [2], 100%; in the assay on HepG2 it was 1%.

With `CCCCNc1c(CC)c(C)c(C#N)c2nc3ccccc3n12`, the values for the Inhibition in the assay with Plasmodium falciparum [1], in the assay on Plasmodium falciparum [2] and in the assay with HepG2 were 100%, 100% and 3%, respectively.

Consider `CNCCNCc1cccc(-c2ccc(-c3nc4cc(C(F)(F)F)ccc4[nH]3)s2)c1.O=C(O)C(F)(F)F`, for which the Inhibition with Plasmodium falciparum [1] was found to be 98%; with Plasmodium falciparum [2] it was 85%; with HepG2, 31%.

On to `O=C(Nc1ccccc1)N(Cc1cccc(-c2cccc(CNCCc3ccccc3)c2)c1)C1CCN(Cc2ccccc2)CC1.O=C(O)C(F)(F)F`, for which the Inhibition with Plasmodium falciparum [1] was 100%; in the assay with Plasmodium falciparum [2], 87%; in the assay on HepG2, 100%.

Turning to `O=C(N[C@H]1CCN(Cc2ccc(OCCCN3CCCCC3)cc2)C1)c1ccc(Cl)c(Cl)c1`, the values for the Inhibition in the assay with Plasmodium falciparum [1], with Plasmodium falciparum [2] and with HepG2 were 100%, 36% and 27%, respectively.

Take `O=C(O)C(F)(F)F.Oc1ccc(CCNc2nc(NCCCOc3cc(CN4CCCCC4)ccc3F)nc(N3CCNCC3)n2)cc1`: the Inhibition came out at 100% in the assay with Plasmodium falciparum [1], 0% in the assay on Plasmodium falciparum [2] and 30% in the assay on HepG2.

Take `CCOc1cc(C)c(C2CCN(CCCCNC(=O)c3ccc(NC(=O)c4ccc(Cl)cc4)cc3)CC2)cc1C`: the Inhibition with Plasmodium falciparum [1] was 100%; in the assay on Plasmodium falciparum [2], 87%; in the assay with HepG2 it was 10%.

For the molecule `Cc1nc(-c2cccc(Nc3nccc(NCC(O)c4cccc(C(F)(F)F)c4)n3)c2)cs1` (stereo not given), the results for the Inhibition in the assay on Plasmodium falciparum [1], with Plasmodium falciparum [2] and with HepG2 were 100%, 99% and 14%, respectively.

In the case of `Cc1cc(C)cc(NC(=S)NCCCCN2CCN(c3cccc(Cl)c3)CC2)c1`, the Inhibition in the assay with Plasmodium falciparum [1] was 88%; with Plasmodium falciparum [2], 13%; in the assay with HepG2, 11%.

As a reminder, the Inhibition is the percentage by which the read-out fell short of the control. Low values mean a response near the control, high ones a response far below the control.
